Hits are enriched below; roughly 12% of the tested compounds scored in any of these assays.
Sfp PPTase inh = Sfp phosphopantetheinyl transferase inhibition; Q9F4F7; Biochemical Sfp PPTase activity, qHTS; Potency, µM, for the others: largest response in the series, negative = inhibition, hits mostly inhibitors; hit rate 3.5% among 310,000;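 note: the enzyme is Sfp with the accession as filed and its product quenches rhodamine fluorescence; 0% = enzyme reaction without inhibitor and -100% = no enzyme wells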
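Fluorescence-quenching assay with 15 nM Sfp, 5 uM rhodamine-CoA and 12.5 uM BHQ-2-labelled ybbR peptide in pH 7.6 Hepes/MgCl2 buffer. Enzyme was pre-incubated with compound for 15 min at room temperature. Rate was taken from the 30-min fluorescence change (525/598 nm).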
JMJD2A Tudor inh = blocks the human JMJD2A Tudor domain; O75164; AlphaScreen JMJD2A-Tudor / H3K4me3 peptide binding; Potency, µM (series often up to 114 µM), inactives show at the highest dose activity change, negative = inhibition, usual class: inhibitors; hit rate 4.4% among 390,000; note: % is set by controls: 0 for no effect and ±100 for the full control effect; nearly all actives have a fitted effect of over 50% in size
G9a inh = blocks human histone lysine methyltransferase G9a. Q96KQ7. G9a H3K9 monomethylation, AlphaScreen, 2 h. Potency, µM (doses to about 102 µM), without a hit: top-dose activity, negative = inhibition, usual class: inhibitors. hit rate 8.8% among 350,000; note: % is set by controls: 0 for no effect and ±100 for the full control effect; nearly all actives have a fitted effect of over 75% in size
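Readings reflect AlphaScreen signal from monomethyl-H3K9 antibody detection. HMT at 20 nM; substrate b-H3K9 500 nM; cofactor SAM 20 uM; 2 h RT reaction; compounds tested as titrations in qHTS with 15 min preincubation.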
BAZ2B inh = inhibitors of human BAZ2B bromodomain; Q9UIF8; AlphaScreen BAZ2B-H3K14Ac peptide displacement; Potency, µM (top dose mostly 114 µM), for inactives: top-dose activity change, negative = inhibition, usual class: inhibitors; hit rate 4.4% among 360,000; AID 504333; note: % is set by controls: 0 for no effect and ±100 for the full control effect; nearly all actives have a fitted effect of over 60% in size
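Multi-concentration screen (max 110 uM) measuring displacement of acetylated histone H3 peptide from BAZ2B by AlphaScreen, using 50 nM protein, 50 nM peptide and 10 ug/mL streptavidin donor plus Ni-chelate acceptor beads.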
PLK1 PBD block = blocks phosphopeptide binding to human PLK1 polo-box domain | P53350 | Potency, µM, for the others: max response, negative = inhibition, usual class: inhibitors | hit rate 2.8% among 360,000 | Plk1 PBD binding of FITC phosphopeptide, fluorescence polarization; note: series mostly up to about 57 µM; % is set by controls: 0 for no effect and ±100 for the full control effect; nearly all actives have a fitted effect of over 65% in size
Target sequence (P53350 whole entry, looked up, the tested form may be a part): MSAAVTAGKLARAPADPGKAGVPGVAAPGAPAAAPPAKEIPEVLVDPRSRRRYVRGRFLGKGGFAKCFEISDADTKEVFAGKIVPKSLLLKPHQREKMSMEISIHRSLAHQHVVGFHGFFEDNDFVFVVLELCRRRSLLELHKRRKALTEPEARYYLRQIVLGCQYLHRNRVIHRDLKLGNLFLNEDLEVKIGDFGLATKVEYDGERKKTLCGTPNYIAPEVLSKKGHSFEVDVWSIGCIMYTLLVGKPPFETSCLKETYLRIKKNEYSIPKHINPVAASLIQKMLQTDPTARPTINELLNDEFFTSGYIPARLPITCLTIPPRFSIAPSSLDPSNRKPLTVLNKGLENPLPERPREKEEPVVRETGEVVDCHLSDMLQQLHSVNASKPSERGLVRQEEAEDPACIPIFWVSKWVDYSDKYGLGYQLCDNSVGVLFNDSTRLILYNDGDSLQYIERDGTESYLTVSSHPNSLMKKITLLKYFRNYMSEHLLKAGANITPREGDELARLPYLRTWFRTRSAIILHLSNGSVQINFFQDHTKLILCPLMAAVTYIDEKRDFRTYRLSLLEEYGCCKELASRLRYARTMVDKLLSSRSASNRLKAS
HP1b chromo inh = inhibitors of HP1-beta chromodomain binding to methylated histone tails; AlphaScreen HP1-beta / biotin-H3K9me3 peptide binding; Potency, µM (top dose mostly 114 µM), for the others: top-dose activity change, negative = inhibition, actives largely listed as inhibitors; hit rate 0.56% among 390,000; AID 540317; note: nearly all actives have a fitted effect of over 70% in size
Target sequence (P83916 whole entry, looked up): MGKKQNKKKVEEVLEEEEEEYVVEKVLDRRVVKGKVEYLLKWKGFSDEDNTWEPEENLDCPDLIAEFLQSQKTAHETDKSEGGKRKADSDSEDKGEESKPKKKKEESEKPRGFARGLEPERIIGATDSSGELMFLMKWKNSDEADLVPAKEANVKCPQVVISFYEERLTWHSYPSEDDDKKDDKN
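HP1-beta protein (50 nM final) preincubated 30 min at room temperature with biotinylated H3(1-18)K9me3 peptide (50 nM) in PBS pH 7.4, 0.01% Tween-20, then compound added for 30 min. AlphaScreen streptavidin donor/nickel chelate acceptor beads (10 ug/mL final), 30 min dark, luminescence read.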
* marks the source's active call; other numbers are inactive results; ? = inconclusive; · = no result given; ! = repeats disagree; [ ] = dose if it differs, or a comment. Calls come from the whole dose curve; as a rule, active = well fitted curve in the direction sought with a large enough effect; inconclusive = small, poorly fitted or top-dose-only effect, or another doubt; inactive = no such curve, though single readings can be large; an effect the other way counts as inactive or inconclusive. Potency is the fitted concentration of half-maximal effect.

SMILES	Sfp PPTase inh	JMJD2A Tudor inh	G9a inh	BAZ2B inh	PLK1 PBD block	HP1b chromo inh
CCn1c(CCCOc2ccc(Cl)cc2Cl)nnc1SCC(=O)Nc1cc(F)ccc1C	15.5%	-22.8%	12.0%[59 µM]	2.1%	5.2%	21.3%
O=S(=O)(Nc1ccc(N2CCCCC2)cc1)c1cccs1	-23.9%	?	35.5µM*	?	-12.4%	-25.9%
CCC(c1nnc(SCC(=O)NCCc2ccc(Cl)cc2Cl)o1)N(C)C (stereo not given)	?	-11.0%	39.8µM*	-3.7%	26.7µM*	11.2%
O=C1Cc2ccccc2C(=O)N1c1cccc(Cl)c1	5.9%	-24.7%	39.8µM*	-28.3%	?	27.2%
Cc1cccc(CNC(=O)c2ccc3c(c2)c(C)c(C)n3Cc2ccccc2)c1	·	-24.0%	-31.7%[59 µM]	?	·	13.3%
CCS(=O)(=O)N1CCN(c2ccc(Cl)cc2[N+](=O)[O-])CC1	-2.2%	-32.4%	-31.5%	-35.5%	-2.3%	-10.0%
O=C(CCC1CCCC1)N1CCC(N2CCCCCC2)CC1	-5.3%	3.98µM*	?	56.2µM*	-2.8%	?
CCOC(=O)OCC1OC(c2ccccc2)C=CC1Oc1cccc(N(C)C)c1 (stereo not given)	15.4%	·	·	·	·	·
O=C(NNc1ccccc1[N+](=O)[O-])Nc1ccccc1	-2.4%	-23.4%	?	?	-8.9%	5.6%
OC1c2ccccc2N=C2CCCN21 (stereo not given)	19.6%	·	·	·	·	·
O=c1cc(-c2ccc(O)cc2)oc2c([C@@H]3O[C@H](CO)[C@@H](O)[C@H](O)[C@H]3O)c(O)c([C@@H]3O[C@H](CO)[C@@H](O)[C@H](O)[C@H]3O)c(O)c12	1.3%	-14.1%	?	-17.2%	-1.2%	16.9%
O=C1CCC2=C1C(c1ccccc1Cl)N=C(Nc1nc3ccccc3o1)N2 (stereo not given)	·	-23.4%	·	·	·	·
CN1CCc2nc3ccccc3c(C(=O)OCC(=O)N(CCC#N)c3ccccc3)c2C1	-8.8%	-12.7%	22.4µM*	?	-5.5%	28.9%
O=C1CC(Sc2ncccn2)C(=O)N1c1ccccc1 (stereo not given)	-2.5%	-1.3%	?	-5.8%	-2.6%	62.7%
COc1ccc2c(c1)c(=O)oc1c(C)c(OC(C)C(=O)N[C@@H](Cc3c[nH]c4ccc(O)cc34)C(=O)O)ccc12 (stereo not given in full)	-0.3%	?	·	50.1µM*	-6.7%	5.6%
CC(C)Sc1ccccc1C(=O)Nc1ccc2c(c1)n(C)c(=O)n2C	-7.3%	-1.8%	6.31µM*	56.2µM*	-7.9%	4.5%
Cc1ccc2c(c1)cc(C(=O)N[C@@H](Cc1ccccc1)C(=O)O)n2C	21.3%	-7.6%	23.4%	-7.8%	-14.2%	85.2%
CCc1cc(=O)oc2cc(C)cc(OCc3nn[nH]n3)c12	10.3%	-3.3%	44.7µM*	4.6%	2.3%	39.7%
Cc1ccc(S(=O)(=O)N/N=C/c2ccccc2O)cc1	17.1%	-12.5%	-1.3%	-1.2%	-5.6%	25.1%
O=C(Nc1ccc(Cl)c(Cl)c1)Nc1ccccc1O	?	-20.6%	?	-17.6%	-5.5%	24.7%
CCOc1ccc(CCNCc2c(C(=O)O)c(C)n(Cc3ccccc3F)c2C)cc1	·	-31.2%	-8.1%[59 µM]	?	·	-3.7%
Nc1ccc(N2CCCCC2)c2nonc12	?	56.2µM*	·	25.1µM*	-28.0%	?
O=C(NCCC1=CCCCC1)C(=O)NCC(c1ccco1)N1CCN(c2ccc(F)cc2)CC1 (stereo not given)	16.7%	-19.7%	11.2%[59 µM]	12.1%	-9.1%	10.9%
Cc1c(C)c2cc(Cl)c(OC(C)C(=O)NCCN3CCOCC3)cc2oc1=O (stereo not given)	12.7%	?	56.1%	-3.0%	23.8µM*	3.1%
COc1ccc(C(=O)Nc2ccccc2C(=O)NC(C)C)cc1OC	25.3%	50.1µM*	5.6%[59 µM]	-0.4%	26.7µM*	3.5%
SMILES	Sfp PPTase inh	JMJD2A Tudor inh	G9a inh	BAZ2B inh	PLK1 PBD block	HP1b chromo inh
Cc1c(C)c2cc(Cl)c(OCc3nn[nH]n3)cc2oc1=O	79.4µM*	-32.0%	?	?	-6.7%	12.6%
COc1ccc2cc(C(=O)Nc3ccc(S(N)(=O)=O)cc3)sc(=O)c2c1OC	-10.7%	-16.5%[11.4 µM]	-3.7%[59 µM]	-19.9%	-12.1%	12.1%
COc1cc(CCc2ccccc2)c(C(=O)O)c(O)c1CC=C(C)C	·	-20.4%	·	·	26.7µM*	24.6%
CCCOc1ccc(-c2nn(-c3ccccc3)cc2/C=C2\SC(=S)N(C3CCS(=O)(=O)C3)C2=O)cc1 (stereo not given)	2.4%	-22.1%	-30.7%	-9.6%	?	12.5%
O=C(O)CN1C(=O)/C(=C\c2cccc(OCc3ccc(F)cc3)c2)SC1=S	-13.9%	?	44.7µM*	?	26.7µM*	-8.7%
O=C(/C=C/c1ccco1)Oc1ccc(C(=S)N2CCOCC2)cc1	-12.4%	17.8µM*	?	-34.2%	11.9µM*	-19.6%
O=C1CCCN2N=C(SCC(=O)Nc3ccccc3C(F)(F)F)SC2=N1	-3.4%	?	19.2%	56.2µM*	0.7%	?
Cc1cccc(C)c1NC(=S)N(CCN(C)C)C(C)c1cccnc1 (stereo not given)	79.4µM*	-13.0%	-1.4%[59 µM]	-24.0%	-8.8%	31.5%
C=C(C)CNC(=S)Nc1cccc2cnccc12	-4.9%	-1.4%	25.1%	34.0%	-18.6%	53.8%
COCCN(C(=O)COC(=O)c1ccc(C)s1)c1c(N)n(Cc2ccccc2)c(=O)[nH]c1=O	·	-5.4%	-3.3%	13.0%	-4.2%	21.7%
CCCCCC(=O)NNC1=NCC(Cc2cccc(Cl)c2)S1 (stereo not given)	24.1%	?	5.6%	-33.2%	-17.2%	21.7%
COc1ccc(NC(=O)/C=C/c2cccc(F)c2)cn1	13.4%	-30.5%	2.1%[59 µM]	-4.8%	-14.4%	8.7%
Cc1ccc2cc(CN(C)C(=O)c3cccc(Cl)c3)c(=O)[nH]c2c1	·	-11.5%	-7.3%[59 µM]	-5.2%	·	12.2%
CCOC(=O)C(=CNNc1ccccc1)C(=O)OCC	?	79.4µM*	2µM*	?	?	-35.2%
S=C(NNc1cccc(Cl)c1)NC1CCCCC1	-2.7%	8.91µM*	28.2µM*	35.5µM*	0.0%	?
CCOc1ccccc1NC(=O)C(=O)c1cc(C)n(-c2cccc(C)c2C)c1C	·	-18.5%	-35.5%[59 µM]	-24.5%	·	33.5%
COc1ccc(C(=S)N2CCN(C)CC2)cc1	25.1µM*	1.7%	-7.4%[12.7 µM]	11.1%	26.7µM*	-7.5%

Bioassay records as filed in PubChem BioAssay.
